The list is not random: actives were taken first. Their share in the collection is about 3%.
Nrf2 ARE act: Nrf2 pathway activation | AREc32 ARE-luciferase reporter (MCF7-derived line), luminescence, 24 h | Potency, µM (titrated, usually from 46.1 µM), for the others: at the top dose activation, most hits filed as activators | 0.31% of 410,000 active; further: % of control where 0% means no effect; nearly all actives have a fitted effect of over 65% in size
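For detection, Steady-Glo was added and plates sat 30 min at RT; before that, AREc32_Fluc cells grown overnight in OPTI-MEM/5% FBS had been treated with 23 nL compound for 24 hr at 37 deg C.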
TrxR1 substrate: substrates of rat thioredoxin reductase 1; O89049; purified TrxR1 substrate turnover, NADPH consumption readout; Potency, µM (doses to about 114 µM), for the others: top-dose activity change, negative = substrate turnover; 0.01% of 390,000 active; AID 588456; further: on the % scale 0 is the no-effect control and ±100 the full control effect; nearly all actives have a fitted effect of over 50% in size
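Rat TrxR1, dispensed at 90 nM, was prereduced with 400 uM NADPH (final) for 5 min at ~22 deg C, then incubated with compound 15 min before 400 uM selenite. A first-read NADPH fluorescence drop versus no-compound background flagged substrates.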
TrxR1 inh: blocks rat thioredoxin reductase 1; Potency, µM (doses to about 114 µM), for inactives: top-dose activity change, negative = inhibition, usual class: inhibitors; recombinant rTrxR1, NADPH fluorescence consumption, selenite substrate; 1% of 390,000 active; further: on the % scale 0 is the no-effect control and ±100 the full control effect; nearly all actives have a fitted effect of over 65% in size
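Rat TrxR1 (90 nM in the dispensed reagent) was pre-reduced with 400 uM NADPH for 5 min at room temperature, then incubated with compound for 15 min. After 400 uM selenite was added, NADPH fluorescence (Ex 340/Em 450 nm) was followed for 8 min.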
A549 tox: kills or reduces viability of A549 cells in Nrf2 counter-screen; A549 ARE-Fluc cells, CellTiter-Fluor viability, 18-24 h; Potency, µM (top dose mostly 46 µM), without a hit: at the top dose activity change, negative = cytotoxicity, hits mostly inhibitors; 0.16% of 390,000 active; AID 504648; further: on the % scale 0 is the no-effect control and ±100 the full control effect
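A549 ARE_Fluc cells in 5% FBS OPTI-MEM were exposed to compounds in concentration-response for 18-24 h at 37 deg C. Viability was read by CellTiter-Fluor fluorescence (Ex 405/Em 525) after 30 min, before the luciferase read.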
Nrf2 block: Nrf2 pathway inhibition. A549 ARE-Fluc reporter, luciferase luminescence, 18-24 h. 2.1% of 360,000 active. Potency, µM (top dose mostly 46 µM), for the others: top-dose activity change, negative = inhibition, usual class: inhibitors; further: on the % scale 0 is the no-effect control and ±100 the full control effect; nearly all actives have a fitted effect of over 60% in size
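A549 ARE_Fluc cells, 5000/well, 5% FBS OPTI-MEM; compounds in dose-response, 18-24 h at 37 °C/5% CO2; CellTiter-Fluor viability read (Ex 405/Em 525), then BugLite luciferase luminescence = Nrf2 activity.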
GALK inh: galactokinase (human) inhibition. 0.007% of 270,000 active. Potency, µM (series often up to 57.5 µM), inactives show top-dose activity change, negative = inhibition, hits mostly inhibitors. Purified GALK, Kinase-Glo residual ATP luminescence. P51570; further: on the % scale 0 is the no-effect control and ±100 the full control effect
Target sequence (P51570 whole entry, looked up): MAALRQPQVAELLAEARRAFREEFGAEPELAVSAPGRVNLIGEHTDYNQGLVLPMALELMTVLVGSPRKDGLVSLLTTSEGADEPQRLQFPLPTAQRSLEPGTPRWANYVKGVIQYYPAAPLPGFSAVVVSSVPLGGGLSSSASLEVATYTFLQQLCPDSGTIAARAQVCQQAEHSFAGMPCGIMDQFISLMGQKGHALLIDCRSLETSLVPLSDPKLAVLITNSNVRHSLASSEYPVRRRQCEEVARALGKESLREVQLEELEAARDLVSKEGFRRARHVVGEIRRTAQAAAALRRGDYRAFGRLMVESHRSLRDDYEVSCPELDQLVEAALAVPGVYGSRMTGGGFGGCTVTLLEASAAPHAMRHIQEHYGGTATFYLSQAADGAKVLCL
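5 nM enzyme, 35 uM ATP, 100 uM galactose, 20 mM HEPES pH8.0, 5 mM MgCl2; 1 h RT; residual ATP by Kinase-Glo Plus luminescence, qHTS format.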
An asterisk follows results filed as active; u = inconclusive; x = no result given; ! = not active in a repeat; [ ] = dose if it differs, or a comment. The call rests on the fitted dose curve; in most records, active means well fitted curve in the direction sought with a large enough effect; inconclusive means small, poorly fitted or top-dose-only effect, or another doubt; inactive means no such curve, though single readings can be large; an effect the other way counts as inactive or inconclusive. Potency means the concentration at half of the fitted maximal effect.

SMILES	Nrf2 ARE act	TrxR1 substrate	TrxR1 inh	A549 tox	Nrf2 block	GALK inh
N#CC1=C(N)Oc2cc3ccccc3cc2C1c1cccs1 (stereo not given)	2%	-4%	-5%	-17%	-23%	-2%
CCC1(C)Cc2c(sc3nnn(CC(=O)Nc4ccccc4)c(=O)c23)CO1 (stereo not given)	0%	-10%	5%	-16%	u	-1%
CCOC(=O)/C=C1\CN(Cc2cc(OC)c(OC)c(OC)c2)S(=O)(=O)c2ccc(C(F)(F)F)cc21	2%	0%[57.1 µM]	50µM*!	0%	21µM*	x
Cc1cccc(COC[C@H](Cc2ccccc2)N2CCN(C(=O)c3cccc(Cl)c3)CCC2=O)c1	4%	x	x	x	x	x
O=C(C[n+]1ccccc1Cl)c1ccccc1	x	5%	6%	x	x	x
COc1ccccc1CN(C)C(=O)c1ccc2c(c1)NC(=O)CS2	0%	3%	-1%	-8%	-12%	-4%
CCC(=O)Nc1ccc(S(=O)(=O)NCc2cccn2Cc2cccc(C)c2)cc1	6%	-1%[57.1 µM]	5%[57.1 µM]	3%	x	x
CCOc1ccc(CCNC(=O)CN2C(=O)COc3ccc(S(=O)(=O)N4CCCCCC4)cc32)cc1	0%	-10%	0%	-9%	-16%	x
O=C1NC(c2ccccc2Br)=N/C1=C\c1ccco1	5.6µM*	-1%	u	-6%	17%	6%
CCOc1ccc(C(NC(C)=O)c2ccc(OC)c(OC)c2)cc1 (stereo not given)	0%	1%[57.1 µM]	17%[57.1 µM]	-1%	-5%	1%
Cc1ccc(S(=O)(=O)c2c(N)n(/N=C/c3ccco3)c3nc4ccccc4nc23)cc1	0%	60%	-8%	-5%	u	6%
COc1ccccc1N1C(=O)CC(Sc2n[nH]c(-c3cccc(C)c3)n2)C1=O (stereo not given)	6%	1%	1.6µM*	-2%	2%	0%
C=CCn1c(SCc2ccc(C(=O)Nc3nccs3)cc2)nnc1-c1ccc(C)c(Cl)c1	1%	-6%	17%[0.457 µM]	-18%	21µM*	1%
CCOC(=O)c1ccc(N2C(=O)CC(Sc3nnc(C)s3)C2=O)cc1 (stereo not given)	2%	6%	5.6µM*	3%	u	3%
C=CCC(O)(CCN1CCCCC1)c1ccccc1 (stereo not given)	-1%	10%[57.1 µM]	5%[57.1 µM]	5%	x	1%
O=C1NC(c2cccc(Br)c2)=N/C1=C\c1ccco1	8.9µM*	-1%	u	-13%	u	1%
Cc1ccc([N+](=O)[O-])cc1-c1[nH]c(-c2ccc(O)c(O)c2)nc1-c1ccccc1	3%	-3%[57.1 µM]	0%[57.1 µM]	u	21µM*	-3%
COc1ccccc1NC(=O)C1CCCN(c2nnc(C)c3c(C)n(-c4ccccc4)nc23)C1 (stereo not given)	0%	6%	17%	-4%	-20%	x
COc1cccc(/C=C/c2cnc3ccccc3n2)c1OC	x	-4%	2%	x	x	x
CCOC(=O)N1CCN([N+]([O-])=NOc2cc(O/N=[N+](\[O-])N(CC)CC)c([N+](=O)[O-])cc2[N+](=O)[O-])CC1	x	-13%	13µM*	-22%	13%	x
COc1ccc(-c2csc(/C(C#N)=C\c3ccc(O)c([N+](=O)[O-])c3)n2)cc1OC	0%	-10%	-4%	-14%	-22%	2%
CC(=O)N1CCCc2cc(S(=O)(=O)NCc3ccc(N(C)C)cc3)ccc21	3%	-1%[57.1 µM]	6%[57.1 µM]	-1%	x	x
Cc1ccc(S(=O)(=O)c2nc(Nc3ccccc3C#N)sc2Cl)cc1	-1%	3%	-6%	0%	5%	-1%
CCc1nnc(NC(=O)Cc2ccc(OC)c(OC)c2)s1	0%	3%	29%	0%	-2%	-3%
Cc1ccccc1C(=O)N1CCN(c2ccc(NC(=O)c3ccc4c(c3)OCCO4)cc2)CC1	0%	-1%	-5%	-4%	21µM*	-4%
SMILES	Nrf2 ARE act	TrxR1 substrate	TrxR1 inh	A549 tox	Nrf2 block	GALK inh
Cc1cccc(C)c1-n1nnnc1C1c2ccccc2C(=O)N1CCc1ccccc1F (stereo not given)	13µM*	x	x	x	x	x
Cc1cc(SCC(=O)N/N=C/c2ccc(O)cc2O)c(C)cc1Br	1%	2%	17%[0.457 µM]	-12%	15µM*	0%
CC1CC2C3CCC4=CC(=O)CCC4(C)C3CCC2(C)C1(O)C(=O)CO (stereo not given)	4%	10%	15%	-4%	0.65µM*	x
COc1ccc(CNC(=O)[C@H](C)N2C(=O)N3CCc4c([nH]c5ccccc45)[C@@]3(C)C2=O)cc1OC	1%	-2%	13%	-2%	16µM*	x
COc1ccc(S(=O)(=O)Cc2ccc(C(=O)NC3CCCCC3)o2)cc1	0%	-1%	10%	1%	15µM*!	-3%
Cn1c(CSCc2ccc(F)cc2)nnc1SCC(=O)N1CCN(c2ccccc2)CC1	0%	-4%	-5%	-6%	13µM*	3%
CN(C)c1ccc(C=Nc2cncc3ccccc23)cc1	x	20%	18%	x	x	x
CCOC(=O)c1cnc2ccc(OCC)cc2c1NCc1ccccc1OC	0%	30%	14%	12µM*	6.5µM*	2%
COc1ccc(NC(=O)CSc2cn(CC(=O)N3CCOCC3)c3ccccc23)cc1OC	4%	0%	5%	-5%	-1%	x
O=C(COC(=O)c1cc([N+](=O)[O-])ccc1N1CCOCC1)Nc1ccc(Cl)cc1	0%	-9%	-4%	u	18µM*	-11%
CCN(CC)C(=O)N1CCN(/[N+]([O-])=N/Oc2ccc([N+](=O)[O-])cc2[N+](=O)[O-])CC1	x	-8%	22µM*	x	x	x
O=c1[nH]nc(Sc2ncnc3sccc23)n1CCc1ccccc1	u	3%	u	-5%	15µM*	-4%
CCOC(=O)c1cnn(-c2ccc(OC)cc2)c1C1CCN(C(=O)OC(C)(C)C)CC1	0%	-6%	8%	-2%	u	x
Brc1ccccc1-c1nnc2sc(Cc3ccccc3)nn12	0%	6%	18%	u	6%	-1%
CN(C)S(=O)(=O)c1ccc(Cl)c(C(=O)Nc2cccc([N+](=O)[O-])c2)c1	13%	-5%	18%	-1%	9.2µM*	0%
CC1C(=O)N(Cc2ccccc2F)c2ccccc2N1C(=O)c1c(F)cccc1F (stereo not given)	0%	-6%	3%	1%	u	2%
CC(=O)Nc1ccc(C(=O)COC(=O)CCS(=O)(=O)c2ccccc2)cc1	0%	-3%	5%	6%	20%	x
Cc1noc2ncnc(NCc3cccc(Cl)c3)c12	4%	-13%	-15%	2%	u	x
COc1ccccc1CCNC(=O)C(=O)NCC(c1cccs1)S(=O)(=O)c1ccc(C)cc1 (stereo not given)	7%	6%[57.1 µM]	10%[57.1 µM]	4%	x	x
